Source: the supplement of paper PMC7801607

Key:
CHO = test: % viability of CHO cells (MTT); higher = less toxic; conditions: 48 h
How it was run: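 Viability was given as a percentage of untreated cells and measured colorimetrically by the tetrazolium (MTT) assay. Before this, CHO cells at 10^6 cells/well in 200 µL attached overnight, then received fresh medium containing compound at 2 or 20 µM for 48 h.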

HepG2-A16-CD81 = test: % inhibition of HepG2 viability (CellTiter-Glo); higher = more toxic; conditions: 5 µM
[1] = test system: Plasmodium falciparum NF54 stage IV/V gametocytes; test: % inhibition of gametocyte viability (PrestoBlue); higher = more inhibition; conditions: 48 h
How it was run: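 Values are percent inhibition of gametocyte viability, normalised to vehicle and kill controls in a single run. Stage IV/V NF54 gametocytes (2% gametocytaemia, 5% haematocrit, 100 µL/well) were held with compound at 1 or 5 µM for 48 h at 37 °C, stationary and hypoxic. Viability was read as 612 nm fluorescence on 70 µL of supernatant after a 2 h incubation with 10 µL PrestoBlue.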

[2] = test system: Plasmodium falciparum NF54 asexual blood stage; test: % inhibition of asexual blood stage proliferation (pLDH); higher = more inhibition; conditions: 72 h
How it was run: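 Using 96-well plates, the screen was run twice on separate occasions with Plasmodium falciparum NF54 ring-stage cultures at 1% haematocrit and 2% parasitaemia. Each culture was exposed to compound at 2 or 20 µM for 72 h at 37 °C under a gas mix of 4% CO2, 3% O2 and 93% N2. After incubation, the parasite lactate dehydrogenase assay was read colorimetrically at 620 nm. From this readout, percent inhibition of asexual proliferation was derived against control wells.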

[3] = test system: Plasmodium falciparum NF54 stage IV/V gametocytes; test: % inhibition of gametocyte viability (ATP bioluminescence); higher = more inhibition; conditions: 24 h
How it was run: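 Viability of stage IV/V NF54 gametocytes is given as percent inhibition, normalised to control wells in a single run. Gametocytes enriched on density gradients were seeded at 30,000 per well in 96-well plates with compound at 1 or 5 µM and held at 37 °C for 24 h. ATP was then read with the Promega BacTiter Glo bioluminescence system.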

[4] = test system: Plasmodium falciparum NF54 stage IV/V gametocytes; test: % inhibition of gametocyte viability (luciferase reporter); higher = more inhibition; conditions: 48 h
How it was run: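 Percent inhibition came from luminescence and was normalised to controls in a single run. Gametocytes (stage IV/V, NF54-Pfs16-GFP-Luc line, 2% gametocytaemia, 2% haematocrit) were treated with compound at 1 or 5 µM and incubated for 48 h at 37 °C without agitation under hypoxia. Readings used 30 µL lysate with 30 µL Promega luciferin substrate on a GloMax-Multi+ reader, integrating for 10 s.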

[5] = test system: Plasmodium berghei ANKA liver stage in HepG2-A16-CD81; test: % inhibition of liver stage parasite viability (luciferase); higher = more inhibition; conditions: 5 µM; 48 h
Experimental: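 Single-concentration screen of the MMV Pandemic Response Box. P. falciparum NF54 asexual blood stages: pLDH assay, 72 h at 37 °C, 2 and 20 µM, n=2. Stage IV/V gametocytes (NF54): luciferase reporter (NF54-Pfs16-GFP-Luc, 48 h), ATP bioluminescence (24 h) and PrestoBlue (48 h) at 1 and 5 µM, n=1. P. berghei liver stage (luciferase in HepG2-A16-CD81, 48 h post infection) at 5 µM, n=4. All normalised to DMSO and kill controls as % inhibition.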
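Wherever % inhibition of HepG2 viability (CellTiter-Glo) is given: HepG2-A16-CD81 hepatoma cells plated as in the liver-stage assay but without sporozoites, with DMSO wells as negative and 25 µM puromycin as positive control.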

SMILES | % viability of CHO cells (CHO; 2 µM) | % viability of CHO cells (CHO; 20 µM) | % inhibition of HepG2 viability (HepG2-A16-CD81) | % inhibition of gametocyte viability ([1]; 1 µM) | % inhibition of gametocyte viability ([1]; 5 µM) | % inhibition of asexual blood stage proliferation ([2]; 2 µM) | % inhibition of asexual blood stage proliferation ([2]; 20 µM) | % inhibition of gametocyte viability ([3]; 1 µM) | % inhibition of gametocyte viability ([3]; 5 µM) | % inhibition of gametocyte viability ([4]; 1 µM) | % inhibition of gametocyte viability ([4]; 5 µM) | % inhibition of liver stage parasite viability [5]
NC(=O)c1c(N)sc2c1CCCCC2 | 87% | 32% | 6.02% | < 0% | 8.3% | 4.8% | -4.48% | < 0% | < 0% | 0.638% | 1.6% | -7.51%
Cc1oncc1C(=O)Nc1ccc(C(F)(F)F)cc1 | 113% | 96.1% | -5.44% | < 0% | < 0% | 50.7% | 38% | 12% | < 0% | 23.8% | 45.6% | -59.9%
O=C(O)c1cc(-c2ccccc2)nc2ccccc12 | 114% | 94% | -0.148% | < 0% | < 0% | 27% | 90.2% | 1.38% | < 0% | 1.7% | < 0% | 38.5%
O=C(O)C(Cc1c[nH]c2ccccc12)N1C(=O)c2ccccc2C1=O (stereo not drawn) | 89.9% | 92% | -0.93% | < 0% | < 0% | 33.4% | 72.4% | 8.39% | < 0% | 13% | 22.9% | 21.1%
CC(C)(C)c1ccc(C(Cn2cccc(C(F)(F)F)c2=O)NC2Cc3ccccc3C2)cc1 (stereo not drawn) | 106% | 94.3% | -1.5% | 10% | 21.3% | 32.7% | 69.1% | < 0% | < 0% | < 0% | 3.42% | 2.01%
COc1cc(NS(=O)(=O)c2ccc(C)cc2)c2ncccc2c1 | 118% | 94.1% | -7.96% | < 0% | 0.605% | 45.4% | 75.7% | 1.27% | 62.2% | 3.47% | 1.7% | 48.9%
CC(N)C12CC3CC(CC(C3)C1)C2 (stereo not drawn) | 115% | 102% | -6.21% | 4.36% | 25% | 15.8% | 20.4% | 7.67% | 2.98% | < 0% | 3.24% | -6%
CC1CN(c2ncnc3c2c(-c2ccccc2)cn3-c2ccc(F)cc2)CC(C)O1 (stereo not drawn) | 82.6% | 122% | 6.07% | 17.3% | 1.77% | 75.6% | 95.5% | < 0% | < 0% | < 0% | < 0% | 37.1%
Cn1cc(NC(=O)c2cc(NC(=O)c3ccc(/C=C/c4cnc5ccccc5c4)cc3)cn2C)cc1C(=O)NCCN1CCOCC1 | 34.6% | 14.9% | -5.82% | 18.3% | 55.1% | 68.7% | 94% | 22.3% | 15.5% | 64.1% | 67.1% | 85.8%
CC(C)/N=c1\cc2n(-c3ccc(Cl)cc3)c3ccccc3nc-2cc1Nc1ccc(Cl)cc1 | 96.5% | 98.2% | 18.3% | < 0% | < 0% | 82.2% | 88.9% | < 0% | < 0% | < 0% | 16% | –
Oc1cc(-c2cccc3ccccc23)[nH]n1 | 109% | 68.8% | 2.56% | 4.17% | 26.7% | 3.8% | -4.8% | < 0% | < 0% | < 0% | < 0% | 45.4%
COc1ccc(-n2cnc3cc(NCc4ccco4)ccc32)cc1 | 93.6% | 94.6% | 1.83% | < 0% | < 0% | 29.7% | 44.9% | 2.7% | < 0% | < 0% | < 0% | -16.1%
Clc1cc2nc(C3CCNCC3)n(Cc3ccc(CNCCc4cnc[nH]4)cc3)c2cc1Cl | 88.7% | 96.1% | 2.02% | < 0% | 1.67% | 27.7% | 98% | < 0% | 0.428% | < 0% | < 0% | 45.7%
FC(F)(F)c1cc(C(F)(F)F)c2ccc3nc(-c4nnco4)cn3c2n1 | 93.3% | 124% | 8.21% | 17.1% | 21.3% | 19.6% | 26.8% | < 0% | < 0% | 1.44% | 18% | 17.6%
CC[C@H](CO)Nc1nc(NCc2ccccc2)c2ncn(C(C)C)c2n1 | 157% | 60.7% | 10.6% | < 0% | < 0% | -11.2% | 88% | 1.02% | < 0% | 6.71% | < 0% | 26.6%
CCOc1noc2cc(OCCC3CCN(c4ccc(C)nn4)CC3)ccc12 | 66.5% | 58% | 1.58% | 16.1% | 23.3% | 84.1% | 70.5% | 6.06% | 0.657% | 6.47% | 5.12% | 27.3%
O=C(c1cc(O)nc2ccccc12)N1CCN(c2ccccc2)CC1 | 95.9% | 52.7% | -2.09% | < 0% | < 0% | 24.8% | 48.3% | 4.72% | 10.4% | < 0% | < 0% | 34.2%
